# Data as given in PubChem BioAssay (NCI).
# About 79,000 compounds went through this panel and 15% of them were active in at least one assay; those are over-represented in the sample as a whole. Unmarked numbers belong to inactive results. Calls of active or inactive are those of the source. Rule as the data show it: active = growth inhibition above about 70%; inactive = the rest.
# How the values were obtained:
# [1] = NCI Yeast Anticancer Drug Screen. Data for the rad50 strain (AID 155);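 also: 0% = growth of vehicle-only cultures of the same strain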; settings: S. cerevisiae rad50 strain growth inhibition, stronger effect = higher value
# In short: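 Yeast carrying a defined DNA repair defect were exposed to test compounds, and growth was compared with vehicle-treated controls to give percent inhibition.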
# [2] = NCI Yeast Anticancer Drug Screen. Data for the mec2-1 strain (AID 157); settings: S. cerevisiae mec2-1 strain, stronger effect = higher value
# In short: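 Vehicle-treated cultures served as reference for growth inhibition of compound-exposed mec2-1 yeast.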
# [3] = NCI Yeast Anticancer Drug Screen. Data for the sgs1 mgt1 strain (AID 161);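 also: 0% = growth of cultures given vehicle only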; settings: S. cerevisiae sgs1 mgt1 strain, stronger effect = higher value
# In short: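 Genetically altered yeast, compound exposure, growth inhibition relative to vehicle.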
# [4] = NCI Yeast Anticancer Drug Screen. Data for the cln2 rad14 strain (AID 165);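 also: 0% = growth equal to vehicle treated cultures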; settings: S. cerevisiae cln2 rad14 strain, stronger effect = higher value
# In short: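 Each compound was tested on cln2 rad14 yeast. Inhibition of growth was calculated against vehicle-exposed controls.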
# [5] = NCI Yeast Anticancer Drug Screen. Data for the bub3 strain (AID 167); settings: S. cerevisiae bub3 mutant strain, stronger effect = higher value
# In short: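 Compounds were applied to a genetically altered yeast strain carrying a cell-cycle control defect. Growth inhibition was scored against vehicle-treated controls.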
# [6] = NCI Yeast Anticancer Drug Screen. Data for the mlh1 rad18 strain (AID 175); settings: S. cerevisiae mlh1 rad18 strain growth inhibition, stronger effect = higher value
# In short: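 Vehicle-treated cultures served as the reference for growth inhibition in a yeast strain carrying DNA damage repair alterations exposed to each compound.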
# [7] = at 5.0 µM (retest, dose inferred, filed as 0.5)
# [8] = at 50.0 µM (retest, dose inferred, filed as 5.0)
Compound,"growth inhibition [1, 7]","growth inhibition [1, 8]",growth inhibition ([1]; at 50.0 µM),"growth inhibition [2, 7]","growth inhibition [2, 8]",growth inhibition ([2]; at 50.0 µM),"growth inhibition [3, 7]","growth inhibition [3, 8]",growth inhibition ([3]; at 50.0 µM),"growth inhibition [4, 7]","growth inhibition [4, 8]",growth inhibition ([4]; at 50.0 µM),"growth inhibition [5, 7]","growth inhibition [5, 8]",growth inhibition ([5]; at 50.0 µM),"growth inhibition [6, 7]","growth inhibition [6, 8]",growth inhibition ([6]; at 50.0 µM)
Cc1scnc1C(C#N)(c1ccccc1)c1ccccc1,9%,97% (active),98.5% (active),4%,98% (active),98.5% (active),4%,98% (active),98.7% (active),8%,98% (active),98.5% (active),9%,97% (active),98.8% (active),7%,97% (active),98.5% (active)
Cc1c(N)nc(C2CC(=O)N2CC(N)C(N)=O)nc1C(=O)NC(C(=O)NC(C)C(O)C(C)C(=O)NC(C(=O)NCCc1nc(-c2nc(C(=O)NCCCNC3CCCC3)cs2)cs1)C(C)O)C(OC1OC(CO)C(O)C(O)C1OC1OC(CO)C(O)C(OC(N)=O)C1O)c1cnc[nH]1 (stereo not given),98% (active),99% (active),92.2% (active),97% (active),99% (active),93.3% (active),96% (active),98% (active),93.5% (active),93% (active),97% (active),88.3% (active),97% (active),98% (active),93.5% (active),98% (active),99% (active),92% (active)
CC(C)=CCC(CC=C(C)C)c1ccncc1 (tested in a mixture with another compound),16%,99% (active),99.2% (active),15%,99% (active),99.5% (active),-92%,100% (active),99.5% (active),5%,98% (active),99.4% (active),21%,99% (active),98.8% (active),49%,99% (active),99.5% (active)
CCOC(=O)c1ccc(NC(=O)CCl)cc1,3%,99% (active),51.9%,8%,98% (active),38.7%,21%,98% (active),67.5%,8%,91% (active),28.7%,0%,95% (active),40%,12%,99% (active),64.2%
Nc1ccc(Oc2ccc(-c3ccccc3)cc2)c(Cl)c1,61%,97% (active),97.8% (active),61%,98% (active),98.3% (active),72% (active),98% (active),98% (active),35%,97% (active),96.3% (active),78% (active),97% (active),98% (active),89% (active),97% (active),97.7% (active)
Nc1cc(Br)cc2c1[nH]c1ccc(Br)cc12,46%,98% (active),98.6% (active),16%,98% (active),99% (active),59%,99% (active),98.1% (active),3%,97% (active),97.8% (active),18%,98% (active),98.5% (active),58%,98% (active),98.9% (active)
C=C1C(=O)C23C(O)C1CC[C@H]2C12CCCC(C)(COC(C)=O)[C@H]1[C@H](O)[C@]3(O)OC2 (stereo not given in full),28%,94% (active),90.4% (active),26%,97% (active),92.2% (active),83% (active),97% (active),92.2% (active),77% (active),96% (active),89.2% (active),22%,96% (active),90% (active),43%,95% (active),89.2% (active)
CCOC(=O)N(c1ccccc1)N(CC)C(=O)/C(C)=N/Nc1ccc([N+](=O)[O-])cc1,6%,93% (active),97.7% (active),5%,94% (active),95.8% (active),9%,94% (active),97.7% (active),10%,95% (active),92.2% (active),-10%,92% (active),95.8% (active),-1%,94% (active),97% (active)
Cc1cc([N+](=O)[O-])ccc1NC(=O)N(C)CCOC(=O)Nc1ccccc1,48%,90% (active),84% (active),43%,95% (active),89.2% (active),42%,96% (active),89.5% (active),32%,97% (active),86.4% (active),44%,97% (active),89.3% (active),64%,96% (active),87.8% (active)
O=C1CSC(=S)N1c1ccc(I)cc1,1%,34%,99% (active),-2%,11%,99% (active),2%,59%,99.2% (active),-2%,-8%,83.8% (active),-6%,26%,99% (active),0%,75% (active),98.7% (active)
